Data: the supplement of paper PMC12282887
± gives the standard deviation of the averaged measurements.

System: E. coli BW25113 marRABp lux reporter
Test: promoter activity interaction Z-score (Lux/OD deviation from empty-vector control); higher = stronger promoter induction by the compound
Procedure: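 E. coli BW25113 (wild type or ΔmarA/ΔsoxS/Δrob) carrying pTU175 luxCDABE promoter reporters was grown in LB in 384-well plates at 37°C with each of 94 compounds at 4 two-fold concentrations, in biological duplicates. Luminescence and OD600 were read every 30 min for 12 h and integrated as AUC over 8 h (0-8 h WT, 1-9 h mutants). Lux AUC was divided by OD AUC; the interaction score is the residual of a Huber robust fit of each promoter against the empty-vector control, then Z-transformed per promoter.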

Structure (SMILES) | promoter activity interaction Z-score (13.5 µg/ml, genetic background: wild type) | promoter activity interaction Z-score (13.5 µg/ml, genetic background: ΔmarA) | promoter activity interaction Z-score (13.5 µg/ml, genetic background: Δrob) | promoter activity interaction Z-score (13.5 µg/ml, genetic background: ΔsoxS) | promoter activity interaction Z-score (26.9 µg/ml, genetic background: wild type) | promoter activity interaction Z-score (26.9 µg/ml, genetic background: ΔmarA) | promoter activity interaction Z-score (26.9 µg/ml, genetic background: Δrob) | promoter activity interaction Z-score (26.9 µg/ml, genetic background: ΔsoxS) | promoter activity interaction Z-score (53.9 µg/ml, genetic background: wild type) | promoter activity interaction Z-score (53.9 µg/ml, genetic background: ΔmarA) | promoter activity interaction Z-score (53.9 µg/ml, genetic background: Δrob) | promoter activity interaction Z-score (53.9 µg/ml, genetic background: ΔsoxS) | promoter activity interaction Z-score (107.7 µg/ml, genetic background: wild type) | promoter activity interaction Z-score (107.7 µg/ml, genetic background: ΔmarA) | promoter activity interaction Z-score (107.7 µg/ml, genetic background: Δrob) | promoter activity interaction Z-score (107.7 µg/ml, genetic background: ΔsoxS) | promoter activity interaction Z-score (19 µg/ml, genetic background: wild type) | promoter activity interaction Z-score (19 µg/ml, genetic background: ΔmarA) | promoter activity interaction Z-score (19 µg/ml, genetic background: Δrob) | promoter activity interaction Z-score (19 µg/ml, genetic background: ΔsoxS) | promoter activity interaction Z-score (38 µg/ml, genetic background: wild type) | promoter activity interaction Z-score (38 µg/ml, genetic background: ΔmarA) | promoter activity interaction Z-score (38 µg/ml, genetic background: Δrob) | promoter activity interaction Z-score (38 µg/ml, genetic background: ΔsoxS) | promoter activity interaction Z-score (76.1 µg/ml, genetic background: wild type) | promoter activity interaction Z-score (76.1 µg/ml, genetic background: ΔmarA) | promoter activity interaction Z-score (76.1 µg/ml, genetic background: Δrob) | promoter activity interaction Z-score (76.1 µg/ml, genetic background: ΔsoxS) | promoter activity interaction Z-score (152.1 µg/ml, genetic background: wild type) | promoter activity interaction Z-score (152.1 µg/ml, genetic background: ΔmarA) | promoter activity interaction Z-score (152.1 µg/ml, genetic background: Δrob) | promoter activity interaction Z-score (152.1 µg/ml, genetic background: ΔsoxS)
CC(=O)O[C@H]1C[C@@]2(C)[C@@H](C[C@@H](O)[C@H]3[C@@]4(C)CC[C@@H](O)[C@@H](C)[C@@H]4CC[C@@]32C)/C1=C(\CCC=C(C)C)C(=O)O [Fusidic acid] | -0.438 ± 0.029 | 0.0154 ± 0.048 | -0.0451 ± 0.073 | 0.0686 ± 0.1 | 0.0382 ± 0.39 | 0.3 ± 0.31 | 0.0321 ± 0.089 | 0.122 ± 0.072 | 0.384 ± 0.077 | 0.457 ± 0.14 | 0.307 ± 0.22 | 0.418 ± 0.13 | 0.539 ± 0.64 | 0.236 ± 0.49 | 0.523 ± 0.97 | 1.17 ± 0.92 | – | – | – | – | – | – | – | – | – | – | – | – | – | – | – | –
COc1cc(C=O)ccc1O [Vanillin] | – | – | – | – | – | – | – | – | – | – | – | – | – | – | – | – | -0.156 ± 0.018 | -0.451 ± 0.34 | 0.0366 ± 0.23 | -0.21 ± 0.21 | 0.304 ± 0.065 | 0.0122 ± 0.2 | 0.119 ± 0.4 | -0.0492 ± 0.056 | 0.913 ± 0.07 | 0.599 ± 0.31 | 0.595 ± 0.066 | 0.224 ± 0.12 | 1.28 ± 0.41 | 1.702 ± 0.0098 | 1.077 ± 0.0082 | 0.812 ± 0.084
